Source: PubChem BioAssay (several laboratories)
dFosB activator – activators of mouse delta FosB homodimer; P13346; purified delta FosB, TAMRA-CDK5 oligo fluorescence polarization; percent of positive-control signal above neutral wells; activation, % at 25 µM; hit rate 0.99% among 340,000;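 active = mean activation above about 17%, with every replicate also reaching it, limit read from the data, passing the limit was not always enough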
CDK5 p35 inh – CDK5/p35 (human) kinase inhibition. Recombinant CDK5/p35, ADP-Glo luminescence, 60 min. Q00535+Q15078. inhibition, % at 10 µM. hit rate 0.01% among 330,000;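 active = highest replicate inhibition of at least 50% and at least 75% of replicates reaching 50%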;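 also: plate controls were DMSO neutral control for no effect and GW8510 at 10 µM for full effect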
DYRK1A inh – blocks rat Dyrk1A kinase activity; AID 504441; inhibition, % at 12.5 µM; ADP-Glo luminescence, NFATc1 peptide; hit rate 0.43% among 310,000; in the data active = inhibition above about 50%;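 also: plate controls were vehicle with enzyme for no effect and no enzyme for full effect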
SMARCA2 activ – SMARCA2 function activation, primary screen | MG213 cells, MMTV-luciferase reporter, dexamethasone, overnight | activation, % at 9.1 µM | hit rate 1% among 370,000; in the data active = activation above about 7.8%;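 also: 0% = vehicle wells and 100% = reference activator wells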
Rtt109 HAT inh – inhibitors of Candida albicans Rtt109/Vps75 histone acetyltransferase; inhibition, % at 34.9 µM; hit rate 0.16% among 330,000; purified Rtt109/Vps75, ThioGlo CoA-SH fluorescence, 4 h; Q5AAJ8; AID 540336;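 active = inhibition of at least 50% in every replicate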
Target sequence (Q5AAJ8 whole entry, looked up): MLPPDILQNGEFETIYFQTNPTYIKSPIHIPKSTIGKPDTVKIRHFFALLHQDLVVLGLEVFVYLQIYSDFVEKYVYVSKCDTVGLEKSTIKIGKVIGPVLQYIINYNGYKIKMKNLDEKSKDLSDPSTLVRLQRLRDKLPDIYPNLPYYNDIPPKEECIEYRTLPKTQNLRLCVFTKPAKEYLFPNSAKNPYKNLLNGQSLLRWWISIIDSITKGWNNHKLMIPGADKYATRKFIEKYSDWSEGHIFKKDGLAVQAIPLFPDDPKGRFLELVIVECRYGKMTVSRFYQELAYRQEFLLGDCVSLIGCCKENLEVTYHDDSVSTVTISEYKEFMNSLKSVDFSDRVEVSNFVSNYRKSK
esBAF inh – SWI/SNF esBAF complex inhibition. mouse ES cells, Bmi1-luciferase knock-in reporter, 24 h; 100% = twice the neutral-well signal. hit rate 2% among 350,000. reporter increase, % at 12.5 µM. AID 602393; in the data active = activation above about 40%;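 also: 0% = median of the plate's neutral control wells and 100% = double that signal; a rise in the Bmi1 reporter signal indicates esBAF inhibition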
* = called active by the depositor; u = inconclusive; x = not tested or not shown; ! = not active in a repeat. Most compounds without a hit are left out; they make up all but 3.2% or so of the library.

SMILES	dFosB activator	CDK5 p35 inh	DYRK1A inh	SMARCA2 activ	Rtt109 HAT inh	esBAF inh
COc1ccc(CN(C)C[C@@H]2Oc3ccc(NC(=O)CCN4CCOCC4)cc3CC(=O)N([C@@H](C)CO)C[C@@H]2C)cc1	x	x	x	x	x	-12
Cc1ccc(S(=O)(=O)N(C)C[C@@H]2Oc3ccc(NC(=O)Nc4ccccc4)cc3C(=O)N([C@H](C)CO)C[C@@H]2C)cc1	x	x	x	x	x	-5
O=C(Nc1cccc(-c2nc3ccccc3[nH]2)c1)c1cccc(NC(=O)c2ccco2)c1	-39	1	5	7	4	32
CNC(=O)C[C@H]1CC[C@@H]2[C@H](COC[C@H](O)CN2Cc2ccc(C(F)(F)F)cc2)O1	x	x	x	x	x	-8
COc1cccc(S(=O)(=O)N(C)C[C@H]2Oc3cc(C#CCN(C)C)ccc3S(=O)(=O)N([C@@H](C)CO)C[C@@H]2C)c1	x	x	x	x	x	-3
N#Cc1nc(COc2ccccc2)oc1N1CCCCC1	-4	0	1	1	-7	60*
CC(C)C/C=C1\CCc2c([nH]c3ccccc23)C1=O	-15	-1	2	5	-5	52*
Cc1ccc(S(=O)(=O)N[C@@H]2C=C[C@H](CC(=O)NCCCN(C)C)O[C@@H]2CO)cc1	x	x	x	x	x	-2
CC(=O)c1c(C)[nH]c(C(=O)COC(=O)c2cccnc2Cl)c1C	-11	1	-5	-2	3	52*
CN1[C@@H]2Cn3c(ccc(-c4ccc(F)cc4)c3=O)[C@H]1[C@@H](C(=O)NC1CCCCC1)[C@@H]2CO	x	x	x	x	x	-3
CCCC1(C)Nc2ccccc2-c2nc3ccccc3n21 (stereo unspecified)	4	3	15	4	-48	67*
CC(C)(C)c1ccc(/C=C/C(=O)N2CCCCC2)cc1	-7	0	36	3	25	47*
COc1ccccc1C1CCN(c2ccc([N+](=O)[O-])c(OC)c2)CC1	-12	0	x	0	8	55*
O=C(Nc1ccc2c(c1)Cc1ccccc1-2)c1ccc(Br)o1	7	1	3	2	-16	51*
CCOC(=O)c1cccc(NC(=O)c2cccnc2)c1	-3	-3	13	6	-4	4
O=C(C1CC1)N1C[C@@H]2[C@H](c3ccccc31)[C@H](CO)N2C(=O)Nc1cccc(F)c1	x	x	x	x	x	-5
COc1cc(CNc2ccc3[nH]c(=O)[nH]c3c2)ccc1OCc1ccccc1C	-11	-1	2	1	-5	47*
Cc1cc(C)cc(NC(=O)/C(C#N)=C/c2cn(CC(=O)NCc3ccco3)c3ccccc23)c1	33*	0	-1	0	23	x
CC(=O)c1c(C)[nH]c(C(=O)OCc2ccccc2)c1C	-7	2	0	1	7	40*
CCCC#Cc1ccc([C@@H]2[C@@H](CO)N3CCCCN(Cc4cccnc4)C[C@H]23)cc1	x	x	x	x	x	7
O=C(C[C@H]1CC[C@H]2[C@@H](COC[C@H](O)CN2Cc2cc(F)ccc2F)O1)N1CCc2ccccc2C1	x	x	x	x	x	-1
O=C(COC(=O)c1cc(Br)ccc1O)Nc1ccc2c(c1)OCCO2	23*	-2	-3	0	5	x
COc1ccc(CC(C)NCC(O)c2ccc(O)c(NC=O)c2)cc1 (stereo unspecified)	7	-1	0	20*!	-7	-4
O=C(N/N=C/c1ccccc1)c1ccco1	-5	1	-7	2	-2	30
COc1ccc(NC(=O)c2ccc(OC(F)F)cc2)cc1Cl	-2	-5	3	1	-6	x
SMILES	dFosB activator	CDK5 p35 inh	DYRK1A inh	SMARCA2 activ	Rtt109 HAT inh	esBAF inh
COc1ccc(C2CC(c3ccc4ccccc4c3)=NN2C(=O)CN2CCC(C(N)=O)CC2)cc1 (stereo unspecified)	-20	0	-4	4	u	48*
CN(C)CC(=O)N1[C@@H]2Cn3c(ccc(C4=CCCC4)c3=O)[C@H]1[C@@H](C(=O)NCC1CCCCC1)[C@@H]2CO	x	x	x	x	x	-5
Cc1c(OCC(F)(F)F)ccnc1CS(=O)c1nc2ccccc2[nH]1 (stereo unspecified)	2	0	7	0	0	48*!
C[C@@H]1CN([C@H](C)CO)S(=O)(=O)c2ccc(/C=C/c3ccccc3)cc2O[C@H]1CN(C)C(=O)Nc1cc(F)ccc1F	x	x	x	x	x	-1
CCOC(=O)c1cnc2cc(-c3ccc(C)cc3)nn2c1-c1ccccc1	-4	2	4	0	-6	x
COc1ccc(/C(O)=C2\C(=O)C(=O)N(CCN(C)C)C2c2cccc(OC)c2OC)cc1 (stereo unspecified)	-8	0	6	9.6*	-7	-7
C/C=C/c1cnc2c(c1)C(=O)N([C@@H](C)CO)C[C@@H](C)[C@H](CN(C)C(=O)Cc1ccccc1)O2	x	x	x	x	x	-3
COc1ccc(COc2ccc3ccc(=O)oc3c2)cc1	-15	2	1	1	-1	56*
CCS(=O)(=O)NCC[C@@H]1CC[C@@H](NC(=O)Nc2ccccc2)[C@H](CO)O1	x	x	x	x	x	-3
Cc1ccc2nc(-c3ccc(Cl)cc3)c(Cc3ccccc3C(F)(F)F)n2c1	x	x	x	2	x	50*
Nc1nc(COc2ccccc2)cs1	-2	-1	0	7.9*	6	25
C#CCOCCOCCOCCNc1nc(N2CCN(C(=O)[C@H]([C@@H](C)CC)n3cc([C@@H](N)CC(C)C)nn3)CC2)nc(N2CCN(C(=O)[C@H](CCCCN)n3cc([C@@H](N)CO)nn3)CC2)n1	7	-1	1	x	u	3
Cc1ccc(NCCC(=O)c2cccs2)cc1C	-7	0	9	3	0	68*
CCC(CO)Nc1ccn2nc(-c3cccc(Cl)c3)cc2n1 (stereo unspecified)	x	x	x	2	x	72*
COc1cccc(C(=O)OCC(=O)c2c[nH]c3ccccc23)c1OC	-15	1	-2	6	1	44*
Cc1ccc(C(=O)O/N=C(\N)c2ccc(Br)cc2)cc1C	-4	1	1	3	6	53*
C[C@@H](NC(=O)C[C@H]1CC[C@H]2[C@@H](COc3ccc(NS(=O)(=O)c4ccc(Cl)cc4)cc3C(=O)N2C)O1)c1ccccc1	x	x	x	x	x	1
Cc1c([N+](=O)[O-])cc(N2C(=O)C=CC2=O)cc1[N+](=O)[O-]	-9	1	x	x	-6	-4
Cc1nc(NCc2ccccc2)sc1C(=O)Nc1ccccc1	3	-1	x	4	-2	59*
